Screening data: PubChem BioAssay, Sanford-Burnham Center for Chemical Genomics
CD11b adhes inh: CD11b/CD18-fibrinogen binding inhibition; inhibition, % at 10 µM; AID 1497; K562 CD11b/CD18 adhesion to fibrinogen, ATPlite luminescence; Mn2+ added to activate the integrin; actives 0.54% (n = 93,000); P05107+P11215;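 active = primary inhibition of 50% or more at 10 µM, then 40% or more on retest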
CYP2C19 inhib: blocks human cytochrome P450 2C19; P33261; CYP2C19 Supersomes, luciferin-H EGE luminescence, 30 min; inhibition, % at 5 µM; actives 21% (n = 96,000);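 active = CYP2C19 inhibition above a set limit at 5 µM in the primary screen, cut at about 50% in these data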;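 also: plate controls were negative control wells for no effect and 2.5 mM tranylcypromine positive control for full effect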
Target sequence (P33261 whole entry, looked up): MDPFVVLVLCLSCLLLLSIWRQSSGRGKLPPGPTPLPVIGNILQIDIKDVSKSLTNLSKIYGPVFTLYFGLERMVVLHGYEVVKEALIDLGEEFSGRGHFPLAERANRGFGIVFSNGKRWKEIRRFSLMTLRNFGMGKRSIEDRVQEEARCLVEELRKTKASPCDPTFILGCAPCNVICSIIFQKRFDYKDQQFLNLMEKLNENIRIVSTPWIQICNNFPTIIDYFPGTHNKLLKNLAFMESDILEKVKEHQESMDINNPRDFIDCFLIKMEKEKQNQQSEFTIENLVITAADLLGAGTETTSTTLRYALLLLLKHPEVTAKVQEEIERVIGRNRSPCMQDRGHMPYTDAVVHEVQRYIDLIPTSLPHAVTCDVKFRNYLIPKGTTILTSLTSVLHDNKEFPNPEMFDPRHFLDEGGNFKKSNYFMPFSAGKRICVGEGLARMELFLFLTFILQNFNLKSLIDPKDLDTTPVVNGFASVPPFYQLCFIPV
CYP2C9 inh: human CYP2C9 inhibition | inhibition, % at 5 µM | AID 777 | CYP2C9 Supersomes, luciferin-H conversion, luminescence | actives 20% (n = 96,000) | P11712;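 active = blocking of liver enzyme CYP2C9 beyond about 50% at 5 µM, limit read from the data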
Mac1 fbg enh: increases human CD11b/CD18 adhesion to fibrinogen. P05107+P11215. K562 CD11b/CD18 adhesion to fibrinogen, ATPlite luminescence. activation, % at 10 µM. actives 0.07% (n = 93,000). AID 1499;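 active = 10 µM primary screen giving 50% or more activity, confirmed by 40% or more on retest at that dose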
CYP2C19 act: activators of human cytochrome P450 2C19; P33261; recombinant CYP2C19, luciferin-H EGE luminescence; active compounds read high; 0 = fully inhibited enzyme, 1 = untreated enzyme; activation factor at 5 µM; 96,000 tested, under 10 active; AID 1025;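 active = activation factor of at least 2 at 5 µM in the primary screen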;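 also: 0 = wells with 2.5 mM tranylcypromine and 1 = vehicle-only wells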
CYP2C9 act: increases human cytochrome P450 2C9 activity; actives 1.4% (n = 96,000); activation factor at 5 µM; P11712; AID 1024; recombinant CYP2C9, luciferin-H conversion, luminescence; active compounds read high; factor 1 = untreated enzyme, 0 = blocked;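 active = activation factor of 2 or more for CYP2C9 at a 5 µM dose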;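 also: 0 = sulfaphenazole-blocked wells and 1 = vehicle-only wells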
Starred values were filed as active, the others as inactive; · = not tested or not shown. Most compounds without a hit are left out; they make up all but 28% or so of the library.

SMILES	CD11b adhes inh	CYP2C19 inhib	CYP2C9 inh	Mac1 fbg enh	CYP2C19 act	CYP2C9 act
Cc1nn(-c2ccccc2)c2sc(C(=O)OCC(=O)N3CCCCC3)cc12	-3	-2	-5	-3	1	1
CCCCC(=O)NCCc1cc2c(OC)ccc(OC)c2[nH]c1=O	·	3	-132	·	1	2.3*
O=C(NCCC1=CCCCC1)N[C@@H](Cc1ccccc1)C(=O)O	12	7	-1	1	0.9	1
FC(F)(F)c1cnc(Oc2ccccc2-c2nnco2)c(Cl)c1	5	95*	23	-4	0	0.8
Cc1cccc(N2CCN(C(=O)Cn3cccc3)CC2)c1C	-1	79*	6	2	0.2	0.9
COc1ccc(OCc2nc3c4cc(OC)c(OC)cc4nc(=S)n3[nH]2)cc1	-12	·	·	4	·	·
CC(C)(C)C(=O)Cn1c(=N)n(Cc2ccccc2Cl)c2ccccc21	-32	-2	4	2	1	1
CC(C)n1c(=S)[nH]c2ccccc21	3	29	-202	-5	0.7	3*
COc1ccc(C(=O)Nc2nc3ccccc3[nH]2)cc1S(=O)(=O)N1CCCC1	-5	8	14	-2	0.9	0.9
Cc1ccc(C(=O)CC(=O)c2cccc(F)c2)c(O)c1	14	95*	72*	-6	0	0.3
COc1ccccc1OCC(=O)OC/C(O)=C(\C#N)c1nc2ccccc2[nH]1	20	·	·	8	·	·
Cc1ccc2c(c1)nnn2C1CCN(S(C)(=O)=O)CC1	-6	31	12	-3	0.7	0.9
CCCCNC(=O)NS(=O)(=O)c1ccc(C(=O)OC(C)C)o1	·	5	69*	·	0.9	0.3
Cc1nc2ccc3[nH]snc3c2n1	6	1	16	-4	1	0.8
C(=N\n1cnnc1)/c1cn(-c2cccs2)nc1-c1ccccc1	5	81*	70*	1	0.2	0.3
CCc1c(C(=O)NCc2ccc3c(c2)OCO3)[nH]c(C)c1C(C)=O	·	41	80*	·	0.6	0.2
CCOC(=O)C1CCN(C(=S)Nc2cccc(C)c2)CC1	-3	96*	24	-3	0	0.8
CCOC(=O)N1CCC(NC(=O)C2CCN(C(=O)N3CCOc4ccccc43)CC2)CC1	4	10	-2	-3	0.9	1
CC(C)(C)N1CC2(c3ccccc3)CN(C(C)(C)C)CC(c3ccccc3)(C1)C2=O	-4	-10	4	-1	1.1	1
N#Cc1cc2c(nc1SCc1cccnc1)CCC2	-9	87*	23	2	0.1	0.8
CCOC(=O)c1nn(-c2ccccc2)c(=O)c2c(N)scc12	-7	7	5	-1	0.9	1
O=C(NCCO)c1cc2c(s1)CCC2	·	17	1	·	0.8	1
Cc1ccc(S(=O)(=O)N2CCN(C(=O)c3cc(=O)[nH]c4ccccc34)CC2)c(C)c1	-19	8	10	16	0.9	0.9
CCCCC(=O)Nc1ccc(NC(=O)c2ccc3c(c2)OCO3)cc1OC	-8	86*	59*	3	0.1	0.4
CCN(CCCNC(=O)C1CCC(=O)N1C(C)C)c1cccc(C)c1 (centres undefined)	-43	23	11	-3	0.8	0.9
SMILES	CD11b adhes inh	CYP2C19 inhib	CYP2C9 inh	Mac1 fbg enh	CYP2C19 act	CYP2C9 act
CC(C)(C)n1nnnc1C(c1cccnc1)N(Cc1ccccc1)Cc1cccs1 (centres undefined)	-9	48	61*	0	0.5	0.4
C=CCNC(=O)c1cccc(C(F)(F)F)c1	-6	10	5	-6	0.9	1
CCC(=O)n1nc(-c2ccccc2)nc1SCC(=O)Nc1ccc(C)cc1	·	-2	22	·	1	0.8
Nc1ccc(C#Cc2ccccc2)cc1	·	1	13	·	1	0.9
Cc1nn(-c2ccc(F)cc2)c(C)c1NS(=O)(=O)c1ccc(Cl)cc1	-18	100*	91*	-1	0	0.1
Cc1csc(SCC(=O)c2c(N)n(C)c(=O)n(C)c2=O)n1	-5	9	4	-1	0.9	1
CCN(CCCNC(=O)CN(C)S(=O)(=O)c1cccc2nsnc12)c1cccc(C)c1	10	27	74*	-7	0.7	0.3
O=C(CN1C(=O)C2C3C=CC(C3)C2C1=O)N1CCc2ccccc2C1 (centres undefined)	·	-8	-14	·	1.1	1.1
CCC(CC)NC(=O)COC(=O)c1ccc(OCC(=O)Nc2ccccc2OC)c(OC)c1	3	71*	44	-2	0.3	0.6
CCOC(=O)c1cnc2c(OC)cccc2c1N1CCN(c2ccccc2OC)CC1	17	7	46	-2	0.9	0.5
CCOC(=O)c1cccc(NC(=O)CSc2nc3ccccc3c(=O)n2CCOC)c1	-3	27	64*	2	0.7	0.4
C/C(=N/NC(=O)C1CC1(c1ccccc1)c1ccccc1)c1cccs1 (centres undefined)	15	·	·	0	·	·
CCOc1ccc(N(CC(=O)NC(C)(C)C)S(=O)(=O)c2c(C)noc2C)cc1	22	50*	42	-4	0.5	0.6
COC(=O)CNC(=O)CSc1nc(N)cc(=O)[nH]1	12	-12	13	-3	1.1	0.9
COc1ccc(N2CCN(Cc3cc4c(cc3O)CCC4)CC2)cc1	21	24	92*	0	0.8	0.1
CCOC(=O)CNC1CC(=O)N(c2cccc(Cl)c2)C1=O (centres undefined)	-30	14	9	-6	0.9	0.9
CCc1ccc(OCc2ccc(C(=O)NCc3ccccn3)o2)cc1	-14	71*	55*	7	0.3	0.4
Cc1cc(C(=O)NCc2ccccc2)c(=O)[nH]c1C	4	18	34	-4	0.8	0.7
COc1ccc(C2Oc3ccccc3C3=C2C(c2cccs2)n2ncnc2N3)cc1 (centres undefined)	10	22	67*	8	0.8	0.3
COc1ccc(N2CCN(C(=O)c3ccc(C)c(Cl)c3)CC2)cc1	-2	27	2	-2	0.7	1
COc1cc(C#N)ccc1OCC(=O)c1ccc2c(c1)OCCO2	-14	62*	-6	0	0.4	1.1
O=S1(=O)CC(O)C(Nc2ccccc2Cl)C1 (centres undefined)	-9	17	-17	-2	0.8	1.2
Cc1nc(NC(C)c2ccccc2)c2c3c(sc2n1)CCC3 (centres undefined)	7	84*	56*	-2	0.2	0.4
